TEAD-YAP inh – TEAD-YAP interaction inhibition; HEK-TIYL cells, TEAD-Gal4/YAP UAS-luciferase luminescence; inhibition, % at 9.12 µM; 640,000 compounds, 1.4% hits; AID 1259422; in the data active = inhibition above about 32%
FBW7 activator – human FBW7 E3 ligase activation, primary screen; 650,000 compounds, 0.13% hits; AlphaScreen FBW7–phospho-cyclin E peptide binding, activator screen; Q969H0; normalized activity (activation), % at 26.1 µM; AID 1259310; in the data active = normalized activity above about 1.9%;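 also: purified mutant Fbw7 with reduced substrate affinity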
Target sequence (Q969H0 whole entry, looked up): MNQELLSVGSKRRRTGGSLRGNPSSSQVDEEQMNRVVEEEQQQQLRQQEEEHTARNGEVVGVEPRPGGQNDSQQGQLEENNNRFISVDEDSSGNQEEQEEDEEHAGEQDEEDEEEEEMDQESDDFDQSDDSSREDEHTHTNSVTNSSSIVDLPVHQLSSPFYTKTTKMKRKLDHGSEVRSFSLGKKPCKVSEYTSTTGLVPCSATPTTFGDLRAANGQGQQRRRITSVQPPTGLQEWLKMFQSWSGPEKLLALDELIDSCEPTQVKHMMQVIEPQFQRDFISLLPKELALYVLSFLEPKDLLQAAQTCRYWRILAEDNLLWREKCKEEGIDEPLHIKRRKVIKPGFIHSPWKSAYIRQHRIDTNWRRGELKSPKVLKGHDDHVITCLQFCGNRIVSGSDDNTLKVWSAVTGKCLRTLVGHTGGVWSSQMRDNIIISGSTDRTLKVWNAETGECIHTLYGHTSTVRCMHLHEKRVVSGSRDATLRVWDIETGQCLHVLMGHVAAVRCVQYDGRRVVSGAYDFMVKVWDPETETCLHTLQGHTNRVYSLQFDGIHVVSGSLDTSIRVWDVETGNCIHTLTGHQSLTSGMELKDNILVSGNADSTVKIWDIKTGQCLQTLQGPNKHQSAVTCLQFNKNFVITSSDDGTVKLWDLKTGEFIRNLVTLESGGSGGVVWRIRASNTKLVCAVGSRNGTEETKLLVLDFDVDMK
MITF inh – blocks human microphthalmia-associated transcription factor | O75030 | inhibition, % at 2.6 µM | 650,000 compounds, 0.91% hits | AlphaScreen MITF homodimerization, bead proximity signal | AID 1259374; in the data active = inhibition above about 50%
GPR151 ag – activators of human GPR151 | PathHunter beta-arrestin GPR151 cells, luminescence | AID 1508602 | Q8TDV0 | activation, % at 11.2 µM | 650,000 compounds, 1% hits; in the data active = activation above about 4.9%
Each line names hits and unclear results; the compound was inactive in the other large screens; ! = not active in a repeat. Hits are enriched below; roughly 3.4% of the tested compounds scored in any of these assays.

COc1cccc(/C=N/NC(=O)c2cccc(Br)c2)c1O	TEAD-YAP inh 63.6
CC1=C(C#N)C(c2cc([N+](=O)[O-])ccc2OC(F)F)C(C#N)=C(C)N1	TEAD-YAP inh 42
Cc1nc2nc(-c3ccc(Cl)cc3Cl)nn2c(C)c1CCC(=O)O	TEAD-YAP inh 80
COc1ccc(/C=C2\SC(=O)N(CCC(=O)O)C2=O)c(OC)c1	TEAD-YAP inh 64
CCC(C)(C(=O)NC1CCCC1)N(Cc1ccco1)C(=O)CNC(C)=O (stereo not drawn)	none
COCc1cc(CN2CCN(C)CC2)c(O)c2ncccc12	MITF inh 101.1
COc1ccc(CC(=O)N2CCC3(CC2)OCc2ccccc2O3)cc1OC	TEAD-YAP inh 55
Nc1nc(-c2ccc(O)c(O)c2)cs1	MITF inh 79
CC(=O)c1c(C)[nH]c(C(=O)CSc2nnnn2-c2cccc(C)c2)c1C	TEAD-YAP inh 33.3
O=C(COc1ccccc1)Nc1ccccn1	none
Oc1c(C(Nc2ccccn2)c2ccco2)ccc2cccnc12 (stereo not drawn)	TEAD-YAP inh 63
CCN(CC)c1ccc(/C=N/NC(=O)c2ccc(F)cc2)c(O)c1	TEAD-YAP inh 73
CCCCC(=O)Nc1ccc(Nc2nc(C)cc(N3CCCC3)n2)cc1	TEAD-YAP inh 65
CCOc1ccccc1NC(=O)c1cccs1	none
CCc1ccc(-c2cn3nc(C)c(C)nc3n2)cc1	TEAD-YAP inh 92
Cn1c(=O)c2c(nc(NCCO)n2Cc2cccc(Br)c2)n(C)c1=O	none
O=C(/C=C/c1ccccc1)Nc1sc2c(c1C(=O)O)CCCC2	TEAD-YAP inh 49.1
CCOc1ccc(NC(=O)c2ccc(F)c(S(=O)(=O)N3CCN(C4CCCCC4)CC3)c2)cc1	TEAD-YAP inh 34
COc1ccc(S(=O)(=O)N2Cc3ccccc3CC2C(=O)Nc2ccc(C)cc2)cc1 (stereo not drawn)	TEAD-YAP inh 33
Cc1sc(NC(=O)COc2ccccc2)c(C(N)=O)c1-c1ccccc1	TEAD-YAP inh 75
CCC(=O)N(/C=C1\Sc2ccccc2C1=O)c1ccccc1	none
Cc1ccc(C(=O)c2ccc(N)cc2)cc1C	TEAD-YAP inh 52
CC(=O)Nc1ccnn1C1CCN(Cc2cccc(Oc3ccccc3)c2)CC1	none
Cc1ccc2cc(C3CC(c4ccc(Br)cc4)=NN3S(C)(=O)=O)c(Cl)nc2c1 (stereo not drawn)	none
CC(=O)c1cccc(NC(=O)CCl)c1	TEAD-YAP inh 98.7
CCOc1ccc(OCC(=O)Nc2ccc(OC)cc2[N+](=O)[O-])cc1	none
Cc1ccc(NC(=O)/C(C#N)=C\c2ccccc2O)cc1	none
CCOC(=O)N1CCc2c(sc(NC(=O)/C=C/c3ccccc3)c2C#N)C1	TEAD-YAP inh 35
Cc1ccc2nc(/C(C#N)=C/c3ccccc3O)[nH]c2c1	TEAD-YAP inh 97
N#CC1=C(N)Oc2c(ccc3cccnc23)C1c1cccc([N+](=O)[O-])c1 (stereo not drawn)	TEAD-YAP inh 48.6
O=C(O)Cc1sc(Cc2nc(O)cs2)nc1-c1ccccc1	none
CN(C)CCCNS(=O)(=O)c1ccc(NCCc2ccc(Cl)cc2)c([N+](=O)[O-])c1	none
Fc1ccccc1-c1cnn2c(N3CCOCC3)ccnc12	TEAD-YAP inh 64
S=C(Nc1ccc(Cl)cc1)Nc1ccccn1	none
Cc1cc(C)c(C)c(S(=O)(=O)Nc2ccc(C(=O)NCc3ccccn3)cc2)c1C	none
CCOc1ccc(-n2c(=S)sc3c2nc(=S)n2c4ccccc4[nH]c32)cc1	none
CC(NC(=O)c1cncc(Br)c1)c1ccc(-n2ccnc2)cc1 (stereo not drawn)	none
CCCCCCSc1nc2sc3c(c2c(=O)n1-c1ccc(C)cc1)CC(C)(C)OC3	none
O=C(Cc1ccccc1)N/N=C/c1ccc(O)c2ncccc12	MITF inh 98
CCN(CC)C(=O)C1CCCN(c2nc(NCCN(C(C)C)C(C)C)c3ncn(-c4ccccc4)c3n2)C1 (stereo not drawn)	TEAD-YAP inh 41.4
CCOc1ccc(NC(=O)c2ccc(F)c(S(=O)(=O)N3CCCC3)c2)cc1	TEAD-YAP inh 37
Cc1ccc(-n2ncc3c(N4CCOCC4)ncnc32)c(C)c1	TEAD-YAP inh 58
CCCNc1nc(Nc2ccccc2)nc2c1ncn2-c1ccsc1	TEAD-YAP inh 54.9
CCOc1ccc(/C(O)=C2/C(=O)C(=O)N(CCN(CC)CC)C2c2ccc(C(C)(C)C)cc2)cc1C (stereo not drawn)	none
CCOc1ccc(S(=O)(=O)Nc2cccc(C(C)=O)c2)cc1C	none
O=C(CN1C(=O)C2CC=CCC2C1=O)Nc1ccc(F)c(F)c1F (stereo not drawn)	none
COc1cc(CO)ccc1OCc1cccc(C(=O)O)c1	TEAD-YAP inh 74

Assay outcomes as filed in PubChem.
